Consider 28 compounds from PubChem BioAssay (EPA / NIEHS).

Where a structure was tested more than once in an assay, its records may differ in their call. Active and inactive are the calls of the source. The calls were made as follows: active = hit-call score of the fitted dose curve at least 0.9, where 1 is the maximum; inactive = score below 0.9.

The assay can be described thus: APR_HepG2_MitoMass_72hr: Apredica 72-hour HepG2 Assay for Mitochondrial Mass (AID 2282924).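 Also: MitoTracker Red CMXRos stain intensity per cell imaged as mitochondrial mass.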 To be noted: high-content imaging, actives raise or lower the signal. The protocol:
APR_HepG2_72hr is a cell-based, multiplexed-readout assay that uses HepG2, a human liver cell line, with measurements taken at 72 hours after chemical dosing in a 384-well plate.APR_HepG2_MitoMass_72hr is one of 10 assay component(s) measured or calculated from the APR_HepG2_72hr assay. It is designed to make measurements of cell phenotype, a form of morphology reporter, as detected with fluorescence intensity signals by HCS Fluorescent Imaging technology.Data from the assay component APR_HepG2_MitoMass_72hr was analyzed into 1 assay endpoint. This assay endpoint, APR_HepG2_MitoMass_72hr, was analyzed with bidirectional fitting relative to DMSO as the negative control and baseline of activity. Using a type of morphology reporter, gain or loss-of-signal activity can be used to understand changes in the signaling. Furthermore, this assay endpoint can be referred to as a primary readout, because this assay has produced multiple assay endpoints where this one serves a signaling function. To generalize the intended target to other relatable targets, this assay endpoint is annotated to the cell morphology intended target family, where the subfamily is organelle conformation.
Cells were treated with dimethyl sulfoxide (DMSO) as a solvent control at a final concentration of 0.5% v/v or with compounds in DMSO with a resulting final DMSO concentration of 0.5% v/v. Compound treatment was done at concentrations of 0.39, 0.78, 1.56, 3.12, 6.24, 12.5, 25, 50, 100, and 200 uM in duplicate on each plate. Cells were treated with compounds for 1, 24, or 72 hr. Carbonyl […] m-chloro-phenylhydrazone (CCCP) and taxol were used as positive controls for mitochondrial function and cytoskeletal stability, respectively; DMSO served as the negative control for this experiment. Cells were fixed by the direct addition of 50 uL formaldehyde in Hank's Balanced Salt Solution (HBSS) to a final concentration of 3.7%. After incubation in the fixation medium for 30 min at room temperature (293-298 K), cells were rinsed twice with HBSS and treated with cell permeabilization buffer (16 uL of 0.5% Triton X-100) for 10 min at room temperature (293-298 K) before labeling. For mitochondrial membrane potential and mitochondrial measurements, pre-fixed cells were incubated with 50 uL of MitoTracker Red CMXRos (Invitrogen) at a concentration of 250 nM for 30 min before fixation. In the remaining cases, post-fixed cells were labeled by incubation with a multiplexed mixture of primary antibodies in HBSS for 60 min at room temperature (293-298 K) to detect immunoreactivity of c-Jun (1:500), phospho-histone H3 (1:100), phospho-histone H2A.x (1:200), p53 (1:400), alpha-tubulin (1:200) and Hoechst 33342 (2 ug/mL). Cells were labeled for multiplexed imaging on two separate plates: a) Hoechst 33342, MitoTracker Red, phospho-histone H3, and alpha-tubulin, and b) Hoechst 33342, phospho-histone H2A.x, and c-Jun. A final rinse with HBSS (50 uL) was performed before analysis. The primary and secondary antibodies for the proteins were phospho-histone H3 (rabbit anti-phospho-histone H3 and FITC-donkey anti-rabbit IgG), phospho-histone H2A.x (mouse anti-phospho-histone H2A.x and FITC-donkey anti-mouse IgG), c-Jun (rabbit anti-phospho-c-Jun and Cy3-donkey anti-rabbit IgG), p53 (sheep anti-p53 and Cy5-donkey anti-sheep IgG), alpha-tubulin (mouse anti-alpha-tubulin and Cy5-donkey anti-mouse IgG). These antibodies are available as the CellCiphr HepG2 assay kit (Millipore).Digital images of each well were captured using a Cellomics ArrayScan VTI (Thermo Scientific Cellomics) (0.8 NA objective, 0.63x optical coupler, and XF-93 filter set) at 20x magnification. The images were acquired using the autofocus feature of the ArrayScan instrument, which entails the following steps. First, the camera focuses on channel 1 (Hoechst 33342), where nuclei are identified. Second, a Z offset of 1 um is used for capturing mitochondria (MitoTracker Red). […]
Consider `C[C@@H]1C[C@@H]([C@H](O)CC2CC(=O)NC(=O)C2)C(=O)[C@@H](C)C1`, for which the result was inactive.
The term AC50 denotes the midpoint of the concentration-response curve, whichever way the signal moves. On to `CC(C)(c1ccccc1)c1ccc(O)c(C(C)(C)c2ccccc2)c1`, for which the AC50 was 30.1 µM (active).
Regarding `CCC(=O)C(CC(C)N(C)C)(c1ccccc1)c1ccccc1` (centres undefined), the compound was called inactive.
As to `CC12CC1(C)C(=O)N(c1cc(Cl)cc(Cl)c1)C2=O` (centres undefined), the compound was called inactive.
`CC(=O)[O][Hg][c]1ccccc1`: the AC50 was 83.5 µM (active).
With `CN(C)N=O`, the outcome was inactive.
Still for that read-out and setting: then `C=CC(=O)OCCCCCC(C)C`, with “inactive”.
With `O=C(O)C(Cl)(Cl)Cl`, the AC50 was 162 µM (active) and the compound was called inactive.
`COc1cc(-c2ccc(N)c(OC)c2)ccc1N`: the result was inactive.
In the case of `O=C(O)C(F)(F)C(F)(F)C(F)(F)C(F)(F)C(F)(F)C(F)(F)C(F)(F)C(F)(F)C(F)(F)C(F)(F)F`, the half-maximal activity concentration (AC50) is 72.9 µM (active).
Same read-out and setting: then `Cn1sc(Cl)cc1=O`, with 163 µM (active); and `O=C(Nc1ccc2[nH]ccc2c1)c1cc2cc(F)ccc2n1Cc1cccc(F)c1`, with 26.9 µM (active).
`ClC1(Cl)C2(Cl)C3(Cl)C4(Cl)C(Cl)(Cl)C5(Cl)C3(Cl)C1(Cl)C5(Cl)C24Cl` (centres undefined): the result was inactive.
Still for that read-out and setting: then `ClCC(Cl)CCl`, with “inactive”.
For the compound `CCC(C)(C)c1ccc(O)c(C(C)(C)CC)c1`, the AC50 was 82.5 µM (active).
Still for that read-out and setting: then `Oc1cccc2cccnc12`, with 3.1 µM (active).
On to `CC(C)(OO)c1ccccc1`, for which the compound was classed as inactive.
`C=C(C)C(=O)[O][Sn]([CH2]CCC)([CH2]CCC)[CH2]CCC`: the AC50 is 0.395 µM (active).
Still for that read-out and setting: then `O=C(O)C(F)(F)C(F)(F)C(F)(F)C(F)(F)C(F)(F)C(F)(F)F`, with 13 µM (active).
On to `NC(=O)O`, for which the call was inactive.
Same read-out and setting: then `Cc1ccccc1N`, with “inactive”.
On the same count and under the same terms, then `O=c1[nH]c(=O)[nH]c(=O)[nH]1`, with “inactive”.
Take `CCN1CCC2(CC1)COc1cc3c(cc12)N(C(=O)c1ccc(-c2ccc(-c4nnc(C)o4)cc2C)cc1)CC3`: the AC50 is 44.7 µM (active).
Turning to `C[C@]12CCC(=O)C[C@@H]1CC[C@@H]1[C@@H]2CC[C@]2(C)[C@@H](O)CC[C@@H]12`, the outcome was inactive.
On to `CC(C)(C)c1cc(O)ccc1O`, for which the AC50 was 108 µM (active).
Same read-out and setting: then `CCCCCCCCc1ccc(O)cc1`, with 95 µM (active).
Take `CC(C)(C)CC(C)(C)c1ccc(O)cc1`: the compound was classed as inactive.
Still for that read-out and setting: then `O=C1C2(Cl)C3(Cl)C4(Cl)C(Cl)(Cl)C5(Cl)C3(Cl)C1(Cl)C5(Cl)C24Cl` (centres undefined), with “inactive”.
